This note sets out measurements from PubChem BioAssay AID430 (Sanford-Burnham Center for Chemical Genomics, 2006).

About 1,100 (1.7%) of roughly 63,000 compounds were called active. The full list was thinned out, with actives kept by preference. Entries with a potency or affinity are not part of this list. Values without a mark were called inactive. Rule as the data show it: active = cytotoxicity above about 50%; inactive = the rest.

A short description of this test: HPDE-C7 pancreatic duct cell viability loss – fluorescence, HTS (AID 430).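 Also: cells exposed to compound for 48 hours before viability readout; 0% = vehicle and 100% = reference cytotoxic drug.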 Conditions: HPDE-C7 pancreatic duct cells viability, at 10 µM, active compounds read high.
For `CC(C)NC(=O)Cn1c(SCC(=O)N2CCCc3ccccc32)nc2ccccc21`, the cytotoxicity was -5.8%. Under `CCOC(=O)c1[nH]c2ccc(Br)cc2c1NC(=O)CCN1CCCCC1` stands 0.6%; under `Cc1ccc2[nH]c3c(N4CCCCCC4)ncnc3c2c1`, 23.7%; under `CC(C)c1nc2sc3c(SCC(=O)NCc4ccco4)ncnc3c2c2c1CCC2`, 5.7%. The result for `CS(=O)(=O)c1ccc2nc(NC(=O)c3cccs3)sc2c1` reads -8.3%.

`NC(=O)CSc1nnc2sc3ccccc3n12`: the cytotoxicity is 3.6%. Under `COC(=O)Nc1sccc1C(=O)Nc1sccc1C(=O)OC` stands 3.5%. For `CCOC(=O)CNC(=O)CSc1nc2cccnc2n1C`, the cytotoxicity is -7.9%. The result for `CNC(=O)c1ccc(N(Cc2ccccc2)S(C)(=O)=O)cc1` reads 2.3%; that for `O=C(c1nn2c(C(F)(F)F)cc(-c3ccco3)nc2c1Br)N1CCCc2ccccc21`, 51.8% (active); that for `O=C(c1ccco1)N1CCN(C(=O)c2ccccc2OC(=O)C23CC4CC(CC(C4)C2)C3)CC1`, -9.7%. Under `COc1ccc(-c2cc(C(F)(F)F)nc(N3CCCCC3)n2)cc1OC` stands -20.9%; under `COc1ccc(CNc2oc(COc3ccccc3)nc2C#N)cc1`, 0.5%.

`Cc1cccc(N2CCN(CCNC(=O)c3cc4c(s3)CS(=O)(=O)C4)CC2)c1C`: the cytotoxicity was -3.7%. Under `O=C(CSc1nnc(-c2c[nH]c3ccccc23)o1)N(Cc1ccccc1)c1ccc(F)cc1` stands 53.6% (active); under `COc1cccc(C2C=C(c3ccc(Br)s3)Nc3ncnn32)c1OC` (stereo unspecified), -9.3%; under `O=S(=O)(c1ccc(Oc2ccc(S(=O)(=O)N3CCOCC3)cc2)cc1)N1CCOCC1`, -11.9%. Take `CCOC(=O)N1CCN(C(=O)c2cccc(OC)c2OC)CC1`: the cytotoxicity was 6.7%. The result for `Cc1nc2oc3c(NCC4CCCO4)ncnc3c2c2c1COC(C)(C)C2` (stereo unspecified) reads -3.9%; that for `COc1ccc(C(=O)NC2CCN(C(=O)NC3CCCCC3)CC2)cc1`, -6.7%; that for `O=C(CN(C1CC1)S(=O)(=O)c1ccc(S(=O)(=O)N2CCCCCC2)cc1)Nc1ccccc1`, 7.4%. The result for `Cc1ccc(-c2noc(COc3ccccc3C)n2)cc1` reads -19.6%; that for `CC(C)(C)N1C(=O)Cc2c1nc(N)c1c(N)nc(N3CCCCC3CO)c(C#N)c21` (stereo unspecified), 54.6% (active); that for `Cc1ccc2cc3c(nc2c1)N(Cc1ccco1)CC3`, -15.5%. On to `CCS(=O)(=O)n1nc(-c2ccccc2)cc1N`, for which the cytotoxicity was 1%. Under `CCOc1ccc(-c2[nH]ncc2-c2ccc(OC)c(OC)c2)c(O)c1` stands 53.7% (active); under `Clc1ccc2nc(CN3CCCc4ccccc43)cn2c1`, 23.1%; under `O=C(NCCN1CCc2ccccc2C1)Nc1ccc(F)cc1`, -10.7%. The result for `COc1ccc(-c2nnc(NC(=O)c3ccc(S(=O)(=O)N4CCc5ccccc5C4)cc3)o2)cc1` reads 40.7%; that for `O=S(=O)(CCN1CCN(C(c2ccccc2)c2ccccc2)CC1)C(F)(F)F`, -0.3%. Under `O=S(=O)(c1ccc(OCC(O)CNCc2ccco2)c(Cl)c1)N1CCOCC1` (stereo unspecified) stands -9.8%; under `CCOC(=O)C1=C(c2ccccc2)NC(SCC(=O)Nc2ccc(C)cc2)=C(C#N)C1c1ccco1` (stereo unspecified), 10.3%; under `COC(=O)COc1ccc(S(=O)(=O)NCCC2=CCCCC2)cc1C`, -2.4%.

Consider `Cc1noc(C)c1S(=O)(=O)N(CC(=O)N1CCn2c1nc1ccccc12)c1ccc(C(C)C)cc1`, for which the cytotoxicity is 8.7%. On to `O=C(Cc1nc2ccccc2[nH]1)NCc1ccco1`, for which the cytotoxicity is -7.1%. Take `COc1cccc(-c2nc(NC(C)(C)C)c3ccccc3n2)c1O`: the cytotoxicity was 10.9%.

As to `COc1ccc(C(=O)c2ccc(OC)c(OC)c2)cc1OC`, the cytotoxicity was -8.6%. Under `Cc1cccc(NC(=O)C2CCN(S(=O)(=O)c3c(C)nn(C)c3C)CC2)n1` stands 1.6%; under `COc1ccccc1N1CCN(Cc2cc(Br)c(O)c3ncccc23)CC1`, 5.1%. Under `Cc1cc(C)nc(-n2nc(C)cc2NC(=O)CN2CCc3ccccc3C2)n1` stands 19.1%.

In the case of `CCOC(=O)CC(=O)CSc1nc2sc(C)cc2c(=O)n1Cc1ccco1`, the cytotoxicity was -13.3%. Under `CCC(C)OC(=O)c1[nH]c2c(c1C)C(=O)CC(c1ccc(N(C)C)cc1)C2` (stereo unspecified) stands 11.5%; under `COc1ccccc1N1CCN(c2ccc(-c3ccccc3)nn2)CC1`, 61.1% (active); under `Cc1ccc(-c2csc(N3CCC(NS(=O)(=O)c4ccc5c(c4)OCCO5)CC3)n2)cc1`, 54.6% (active). The result for `Cc1cccc(Nc2ccccc2C(=O)O)c1C` reads 3.8%; that for `CCn1c(SCC(=O)Nc2cccc(C)c2)nc2c(c1=O)SC(C)C2` (stereo unspecified), 3.7%. On to `CC(C)(O)c1cc(=O)sc2nc3ccccc3n12`, for which the cytotoxicity is -13.4%. Consider `CCN(c1ccccc1)S(=O)(=O)c1ccc(C(=O)Nc2nnc(COC)o2)cc1`, for which the cytotoxicity is 60.9% (active). Turning to `CCC(=O)OCCn1c(=O)c2cc3c(=O)n(CCOC(=O)CC)c(=O)c3cc2c1=O`, the cytotoxicity was 1.2%. Under `c1csc(-c2nnsc2-c2nc3ccccc3[nH]2)c1` stands 7.2%; under `COc1ccc(-c2oc3ncn4nc(COc5ccccc5)nc4c3c2-c2ccc(OC)cc2)cc1`, 54.9% (active); under `COc1ccc(N2CCN(c3ncnc4c3cnn4-c3ccc(C)cc3C)CC2)cc1`, 0.4%.

Turning to `CCN1CCN(c2nc3ccccc3nc2C(C#N)C(=O)OCc2ccccc2)CC1` (stereo unspecified), the cytotoxicity was 58% (active). For the molecule `CSC1=C(C#N)C(c2ccc(C)s2)CC(=O)N1` (stereo unspecified), the cytotoxicity was -8.2%. Under `CCN(C(=O)CSc1nnc(Cn2nnc3ccccc32)o1)c1nc(-c2ccccc2)cs1` stands -7.6%; under `COc1ccc(C)cc1NC(=O)COCC(=O)O`, -11.8%; under `O=C(C1CCN(S(=O)(=O)c2ccc(Br)s2)CC1)N1CCc2ccccc21`, 10.9%. The result for `C=CCn1c(C)cc(C(=O)CSc2nnc(NCc3ccccc3)s2)c1C` reads 52.9% (active); that for `COC(=O)c1sc(NC(=O)c2ccco2)nc1C`, -3.5%. The result for `N#CCCCSc1nnc(-c2ccc(Cl)cc2)n1-c1ccccc1` reads -20.2%. Consider `COc1ccccc1C1C=C(c2ccccc2)Nc2nnnn21` (stereo unspecified), for which the cytotoxicity was 29.6%.

As for `COC(=O)Nc1ccc(S(=O)(=O)N2CCCc3ccccc32)cc1`, the cytotoxicity was 56.8% (active). Turning to `CCc1c(C)nc2ncnn2c1N1CCC(C(=O)Nc2cccc(C(C)=O)c2)CC1`, the cytotoxicity is -7.9%. With `Cc1ccc(-c2cn3cccnc3n2)cc1NC(=O)c1c(-c2ccccc2Cl)noc1C`, the cytotoxicity was 40.2%. The result for `O=C(CC1c2ccccc2Oc2ccccc21)NCc1ccco1` reads -3.4%; that for `COc1cc(-c2nnc(-c3cccs3)o2)cc(OC)c1OC`, -21.3%. For `O=C(CSc1nnc(-c2cc3ccccc3cc2O)n1Cc1ccco1)c1ccc(F)cc1`, the cytotoxicity is -5.2%.

As for `COc1ccc2nc(NCCO)[nH]c2c1`, the cytotoxicity is -13.5%. Consider `CCOC(=O)C(C)Oc1cccc2c(=O)n(CC(=O)N3CCc4ccccc43)ccc12` (stereo unspecified), for which the cytotoxicity was -7.3%. Under `CN(C)S(=O)(=O)c1cccc(C(=O)Nc2ccc(Cl)cn2)c1` stands -15.5%. Take `CCSc1cc(C2C(C#N)=C(N)OC(C)=C2C(=O)OC)c(C)o1` (stereo unspecified): the cytotoxicity was 3.5%. Under `c1ccc(Nc2nc(N3CCOCC3)nc(N3CCOCC3)n2)cc1` stands 3.2%; under `COc1ccc(C(=O)N2CCN(S(=O)(=O)c3ccc(C)cc3C)CC2)cc1OC`, 2.4%; under `Cc1cccc(-n2c(SCC(=O)Nc3nonc3C)nnc2-c2ccoc2C)c1`, -16.1%. The result for `CCOc1cc(NC(=O)c2ccco2)c(OCC)cc1NC(=O)c1cc(OC)c(OC)c(OC)c1` reads 14.4%; that for `CCCc1nnc(NC(=O)c2cccc(OC)c2)s1`, -16.1%.

In the case of `CC(=O)C1=C(C)OC(N)=C(C#N)C1c1ccco1` (stereo unspecified), the cytotoxicity is -2.2%.

`COc1ccc(C2(O)CCN(Cc3nnnn3Cc3ccc(C)cc3)CC2)cc1`: the cytotoxicity was -4.4%. Under `COc1ccc(OC)c(N/C(=N\c2nc(C)cc(C)n2)NC(=O)c2ccco2)c1` stands -5.6%; under `Cc1csc2ncc(C(=O)Nc3ccccc3F)c(=O)n12`, 51.2% (active). On to `CCOC(=O)c1[nH]c(C)c(C(=O)N2CCc3ccccc32)c1C`, for which the cytotoxicity was 58.8% (active). For the molecule `COc1ccc(CN(CC2CCCO2)S(=O)(=O)c2ccc(C(=O)O)cc2)cc1OC` (stereo unspecified), the cytotoxicity is 8.1%. Under `COc1ccc(S(=O)(=O)C(C#N)c2nc3ccccc3nc2N2CCCCC2)cc1` (stereo unspecified) stands -10.2%. The result for `COc1ccccc1N1CC(O)=C(c2nc3ccccc3c(=O)[nH]2)C1=N` reads 26.8%; that for `COCCn1c(N)c(S(=O)(=O)c2cccs2)c2nc3ccccc3nc21`, 5%; that for `N=c1cc(C2(O)CCCCC2)n2c(nc3ccccc32)s1`, 51.1% (active). As to `O=C1CC(O)(C(F)F)Oc2ccc3ccccc3c21` (stereo unspecified), the cytotoxicity is -12.2%.

Consider `c1ccc(Nc2c3c(nc4ncnn24)CCC3)cc1`, for which the cytotoxicity was -24.1%. Under `COc1ccc(/C=N/n2cnnc2SCc2ccccc2)cc1` stands 3.5%. Under `COc1ccc2nc(NCc3ccccc3)[nH]c2c1` stands 39.1%. Under `CC(C)(C)c1ccccc1NC(=O)c1ccco1` stands 15%; under `Cc1cccc(-n2ncc3c(NCc4ccco4)ncnc32)c1`, 64.1% (active). `CCOCCCn1c(=S)[nH]c2cc(C(=O)NCCN(CC)CC)ccc2c1=O`: the cytotoxicity is 1.7%. Under `Cc1c(Cl)cccc1NC(=O)Cn1cccc1` stands 3.2%; under `O=C(C1COc2ccccc2O1)N1CCN(c2ccc(F)cc2)CC1` (stereo unspecified), -9%; under `O=C(O)C1C2C=CC(C2)C1C(=O)NCc1ccoc1` (stereo unspecified), -8.3%.

As for `CCc1ccccc1NC(=O)CN1CCC(NC(=O)COC)CC1`, the cytotoxicity is -16%. The result for `Cc1ccc2ncccc2c1NS(=O)(=O)c1ccccc1` reads -17.3%; that for `CS(=O)CCC(NS(=O)(=O)c1ccccc1)C(=O)O` (stereo unspecified), -7.3%; that for `CCc1cc(C(=O)Cc2cnn(-c3ccccc3)c2)c(O)cc1O`, 14.9%.

In the case of `COc1ccc(Cc2nc(-c3ccccc3)no2)cc1`, the cytotoxicity is -1.1%.
